# Experimental data published in PubChem BioAssay (NCI).
# Values joined by “and” are separate entries in the source; they are usually repeats but may differ in a detail not shown here. Equal entries are not always repeated. About 83,000 compounds went through this panel and 20% of them were active in at least one assay; those are over-represented in the sample as a whole.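 Plates (96-well) were seeded with cells, treated with compound at one concentration, and incubated for 48 hours before percent growth was determined.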 A number with no mark means an inactive call. Active and inactive are the calls of the source. The calls were made as follows: active = growth percent below 10; inactive = the rest.
# Test system: MDA-MB-468 breast
# Assay: NCI-60 one-dose screen, 48 h (100 = growth as untreated, 0 = no growth, -100 = all killed)
# Conditions: 10 µM unless noted
row,SMILES,growth
1,CC(=O)CC(=O)SC1=NCCS1,124%
2,CCOC(=O)/C=C1\SC(=Nc2ccc(C#N)cc2)N(CCN2C(=O)/C(=C/C(=O)OCC)SC2=Nc2ccc(C#N)cc2)C1=O,55.3%
3,COc1cccc(-c2nn(-c3ccccc3)cc2-c2ccnc(NCCCNC(=O)Nc3ccc(Cl)c(Cl)c3)c2)c1,-42.9% (active)
4,O=C(OC[C@H]1O[C@H](OC(=O)c2cc(O)c(O)c(OC(=O)c3cc(O)c(O)c(O)c3)c2)[C@H](OC(=O)c2cc(O)c(O)c(OC(=O)c3cc(O)c(O)c(O)c3)c2)[C@@H](OC(=O)c2cc(O)c(O)c(OC(=O)c3cc(O)c(O)c(O)c3)c2)[C@@H]1OC(=O)c1cc(O)c(O)c(OC(=O)c2cc(O)c(O)c(O)c2)c1)c1cc(O)c(O)c(OC(=O)c2cc(O)c(O)c(O)c2)c1,54.1%
5,CCOC(=O)c1cc(C(=O)c2ccc(OC)c(OC)c2)n2ccc(-c3ccccn3)cc12,74.9%
6,Brc1ccc2[nH]cc(-c3nonc3-c3c[nH]c4ccccc34)c2c1,62.9%
7,CCOC(=O)c1ccc(C(=N)N)cc1,106%
8,O=C1Nc2ccccc2/C1=C/c1ccc(CO)n1-c1ccc(Cl)cc1,27.8%
9,CCCCCCCCCCCCCCCCCC(=O)[O][Sn]([CH2]CCC)([CH2]CCC)[CH2]CCC,-96.2% (active)
10,COC(=O)[C@H](NC(=O)C1(C)CCC[C@]2(C)[C@H]3C[C@H]4C(C(C)C)=C[C@]3(CC[C@@H]12)[C@@H]1C(=O)CCC(=O)[C@@H]14)C(C)C (stereo not given in full),101%
11,O=C(Nc1nc2ccc([N+](=O)[O-])cc2s1)Nc1ccccc1Br,33.2%
12,CNC(=O)c1ccc(C)c(-n2c(C)cc(OCc3ccc(F)cc3F)c(Br)c2=O)c1,53.4% and 63.5%
13,N/C(=N\c1nc2ccccc2s1)NC(=O)Nc1ccccc1Cl,16.6%
14,CN1CCOCCN(C)Cc2ccc3ccc(cc3c2)CN(C)CCOCCN(C)Cc2ccc3ccc(cc3c2)C1,52.9%
15,O=c1[nH]n(-c2ccccc2)c(=O)cc1Cl,101%
16,Cc1nnc(N/N=C/c2ccc([N+](=O)[O-])o2)[nH]c1=O,31.2%
17,COc1cc(-c2noc(C[C@@H](NC(=O)OCc3ccccc3)C(C)C)n2)cc(OC)c1OC,88.5%
18,CCCCN1C(=O)/C(=c2\sc3n(c2=O)C2C(NN=3)N(CC)C(=O)N2CC)c2cccc(C)c21 (stereo not given),12.4%
19,COc1cc(C(=O)Nc2ccc(N(C)C)cc2)cc(OC)c1OC,80%
20,CCCCCCNC(=O)Oc1ccc(/C(=C(\C)c2ccc(Cl)cc2)c2ccc(OCCN(C)C)cc2)cc1,84.3%

row,SMILES,growth
1,C=CC1=C(C)C2=NC1=CC1=NC(=CC3=C(C)C4=C(O)C(C(=O)O)C(=C5NC(=C2)C(C)C5CCC(=O)O)C4=N3)C(CC)=C1C (stereo not given),115%
2,Nc1nc2cc(O)ccc2n2cc3c(F)cccc3c12,18.6%
3,CC(C)=CC/C=C(/C)[C@H]1CC[C@]2(C)[C@@H]1CC[C@@H]1[C@@]3(C)CCCNC(C)(C)[C@@H]3CC[C@]12C,-50.1% [100 µM] (active)
4,CCN1CCC(CCOC)(CN2c3ccccc3Sc3ccc(Cl)cc32)C1 (stereo not given),16.9%
5,C1=Cc2ccccc2N(c2nnc(-c3ccccc3)o2)c2ccccc21,98.7%
6,COc1cc2cc(Oc3ccc(NC(=O)Nc4ccc(Cl)c(Cl)c4)cc3)c(C)nc2cc1OC,-16.7% (active)
7,CN(C)Cc1cc(C(C)(C)C)cc(Br)c1O,90.2%
8,O=S(=O)(NCCCNc1nccc(-c2[nH]c(-c3ccccc3)nc2-c2ccc(F)c(O)c2)n1)c1cccc2ccccc12,48.8%
9,CC(C)=NNC(N)=S,10.6%
10,Cn1cnc([N+](=O)[O-])c1/C=C1\Oc2ccc(Br)cc2C1=O,80.9%
11,COc1ccc(-c2csc(NC(=O)CSc3nc(C)cc(=O)[nH]3)n2)cc1,118%
12,CCCCCCCC/C=C\CCCCCCCC(=O)Oc1cccc2cccnc12,121%
13,CC(=O)Oc1ccc(C2=Cc3ccc(OC(C)=O)cc3OC2C)cc1 (stereo not given),56.5%
14,CC/C=C\C[C@H](O)C/C=C1/C(=O)C=C[C@@]1(C)C/C=C\CCCC(=O)OC,105%
15,COc1cc(C(c2c[nH]c3ccccc23)N2CCCC2)ccc1OCc1ccccc1 (stereo not given),53.9%
16,C=CCn1c(SCC(=O)Nc2ccc(OC)cc2)nnc1-c1ccc(Cl)cc1,81%
17,Cc1ccc2c(c1)C(=O)CCS2,111%
18,Cc1ccc2cccc(OC(=O)Nc3cccc(C(F)(F)F)c3)c2n1,75.4%
19,CNC1CCc2c(sc(NC(=O)c3ccc(C(C)(C)C)cc3)c2C(N)=O)C1 (stereo not given),-37.2% (active)
20,CCn1cc(C(=O)O)c(=O)c2cnc(N3CCCC3)nc21,99.2%
